Values joined by “and” are separate entries in the source; they are usually repeats but may differ in a detail not shown here. Equal entries are not always repeated.
How the values were obtained:
Assay in all cases: growth inhibition (% activity, log2 RLU normalised to DMSO / staurosporine); higher = more growth inhibition
Conditions in all cases: 33 µM
DIPGX29 = system: DIPGX29 (H3.3 K27M diffuse intrinsic pontine glioma line)
Method in brief: (§1)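 Approved drugs were tested in triplicate at a single final concentration of about 33 μM for 7 days at 37 °C, 5% CO2, on pHGG cell lines and H9-derived neural stem cells. Readout was CellTiter-Glo luminescence, log2-transformed and scaled per plate to % activity between solvent and positive control wells. The median over replicates gives the growth-inhibition value.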

DIPGX37 = system: DIPGX37 (H3.3 K27M diffuse intrinsic pontine glioma line)
Method in brief: as §1

DIPGX7 = system: DIPGX7 (H3.3 K27M diffuse intrinsic pontine glioma line)
Method in brief: as §1

DIPGX9 = system: DIPGX9 (diffuse intrinsic pontine glioma line)
Method in brief: as §1

HGGX39 = system: HGGX39 (paediatric high-grade glioma line)
Method in brief: as §1

HGGX6 = system: HGGX6 (H3.3 G34R paediatric high-grade glioma line)
Method in brief: as §1

HNSC = system: HNSC
Method in brief: as §1

SUDIPGIV = system: SUDIPGIV (diffuse intrinsic pontine glioma line)
Method in brief: as §1

SUDIPGVI = system: SUDIPGVI (diffuse intrinsic pontine glioma line)
Method in brief: as §1

SUDIPGXIII = system: SUDIPGXIII (diffuse intrinsic pontine glioma line)
Method in brief: as §1

Row | Compound | growth inhibition (DIPGX29) | growth inhibition (DIPGX37) | growth inhibition (DIPGX7) | growth inhibition (DIPGX9) | growth inhibition (HGGX39) | growth inhibition (HGGX6) | growth inhibition (HNSC) | growth inhibition (SUDIPGIV) | growth inhibition (SUDIPGVI) | growth inhibition (SUDIPGXIII)
1 | CC[C@H](C)C[C@H](C)CCCCCCCCC(=O)N[C@H]1C[C@@H](O)[C@@H](NCCN)NC(=O)[C@@H]2[C@@H](O)CCN2C(=O)[C@H]([C@H](O)CCN)NC(=O)[C@H]([C@H](O)[C@@H](O)c2ccc(O)cc2)NC(=O)[C@@H]2C[C@@H](O)CN2C(=O)[C@H]([C@@H](C)O)NC1=O | -0.204% | -0.0661% | 3.78% | 1.06% | 2.93% | -1.44% | 7.21% | -1.11% | -4.4% | 0.336%
2 | O=C1CCc2cc(OCCCCc3nnnn3C3CCCCC3)ccc2N1 | 3.36% | 2.01% | 4.29% | 2.35% | 7.05% | 2.3% | 4.38% | 3.38% | 3.43% | 1.12%
3 | CC1(C)S[C@@H]2[C@H](NC(=O)C(C(=O)O)c3ccccc3)C(=O)N2[C@H]1C(=O)O (stereo not given in full) | 0.227% | 2.06% | 0.432% | 0.809% | 2.53% | 1.87% | 0.956% | -0.316% | 3.27% | 0.516%
4 | CC(C)n1c(/C=C/[C@@H](O)C[C@@H](O)CC(=O)O)c(-c2ccc(F)cc2)c2ccccc21 | 4.64% | 0.671% | 6.29% | 6.39% | 18.7% | 10.2% | 26.9% | 26.2% | 0.023% | 3.96%
5 | COc1c(N2CCNC(C)C2)c(F)cc2c(=O)c(C(=O)O)cn(C3CC3)c12 (stereo not given) | 0.952% | -1.73% | 2.3% | 1.28% | 4.77% | 0.493% | 8.87% | 1% | 2.31% | 1.42%
6 | CCC(=O)NCC[C@@H]1CCc2ccc3c(c21)CCO3 | -0.665% | -0.134% | 1.26% | 0.325% | 1.29% | -0.174% | 3.01% | 0.00903% | 1.36% | 0.726%
7 | CO[C@H]1C[C@@H]2CC[C@@H](C)[C@@](O)(O2)C(=O)C(=O)N2CCCC[C@H]2C(=O)O[C@H]([C@H](C)C[C@@H]2CC[C@@H](OC(=O)C(C)(CO)CO)[C@H](OC)C2)CC(=O)[C@H](C)/C=C(\C)[C@@H](O)[C@@H](OC)C(=O)[C@H](C)C[C@H](C)/C=C/C=C/C=C/1C | 1.36% | 0.103% | 4.97% | 14% | 6.98% | 5.24% | 3.52% | 1.47% | 3.49% | -0.989%
8 | CC1OC(n2cc(F)c(=O)[nH]c2=O)C(O)C1O (stereo not given) | -0.415% | 1.44% | -1.58% | 1.19% | -0.346% | 1.76% | -0.812% | 2.36% | 0.29% | 1.21%
9 | Cc1[nH]c(=O)c(C#N)cc1-c1ccncc1 | 1.05% | 4.4% | 1.37% | 1.64% | 3.34% | -0.118% | 3.65% | 2.63% | 4.48% | -1.25%
10 | O=C(N/N=C/c1ccc([N+](=O)[O-])o1)c1ccc(O)cc1 | 6.1% | 2.69% | 4.79% | 5.76% | 11% | 4.58% | 17.4% | 18.5% | 13.9% | 2.98%
11 | C[C@@H]1CCN(C(=O)CC#N)C[C@@H]1N(C)c1ncnc2[nH]ccc12 | 0.671% | -1.72% | 0.986% | -0.0672% | 1.55% | -3.29% | 19.9% | -0.0962% | -2.08% | 1.44%
12 | Nc1ccc(S(=O)(=O)Nc2ncccn2)cc1 | 0.254% | 1.69% | 0.776% | -0.452% | 0.395% | 0.228% | 1.26% | -0.517% | 1.02% | -2.51%
13 | CC(=O)Oc1ccc(C(c2ccc(OC(C)=O)cc2)c2ccccn2)cc1 | 2.78% | 3.71% | 5.33% | 8.29% | 20.8% | 3.52% | 4.99% | 18.7% | 3.8% | 5.98%
14 | CN1CCN(CCCN2c3ccccc3Sc3ccc(Cl)cc32)CC1 | 4.66% | 1.44% | 9.7% | -0.83% | 3.02% | 1.39% | 13.3% | -0.567% | -3.14% | -0.277%
15 | CC(=O)Nc1ncc([N+](=O)[O-])s1 | -0.525% | -1.35% | -1.25% | -0.952% | 1.46% | 1.88% | -5.25% | -1.68% | -0.127% | 11.8%
16 | CCCCc1nc(Cl)c(CO)n1Cc1ccc(-c2ccccc2-c2nnn[nH]2)cc1 | 1.53% | -1.24% | -0.599% | 0.985% | 0.264% | 1.5% | 2.21% | 0.0281% | 1.16% | 0.404%
17 | CCOc1ccc2nc3cc(N)ccc3c(N)c2c1 | -0.121% | 2.61% | 2.68% | 3.22% | -1.26% | 1.77% | 2.09% | 1.88% | -0.000958% | 1.33%
18 | Cc1onc(-c2ccccc2)c1C(=O)N[C@@H]1C(=O)N2[C@@H]1SC(C)(C)[C@@H]2C(=O)O | -1.74% | -1.12% | -1.18% | -0.122% | -0.815% | 0.0702% | -4.11% | 0.237% | 0.245% | -1.71%
19 | CC=CC1=C(C(=O)O)N2C(=O)[C@@H](NC(=O)[C@H](N)c3ccc(O)cc3)[C@H]2SC1 | -1.6% | 0.508% | -0.595% | 0.543% | -1.99% | 1.84% | -1.83% | -0.89% | 0.277% | -12.4%

Row | Compound | growth inhibition (DIPGX29) | growth inhibition (DIPGX37) | growth inhibition (DIPGX7) | growth inhibition (DIPGX9) | growth inhibition (HGGX39) | growth inhibition (HGGX6) | growth inhibition (HNSC) | growth inhibition (SUDIPGIV) | growth inhibition (SUDIPGVI) | growth inhibition (SUDIPGXIII)
20 | CN1CCCCC1CCN1c2ccccc2Sc2ccc([S+](C)[O-])cc21 (stereo not given) | -1.62% | 1.07% | -1.12% | -0.108% | -0.329% | -0.926% | 1.22% | -1.02% | -0.796% | 1.03%
21 | CC1=C(C(=O)OC(C)C)C(c2cccc([N+](=O)[O-])c2)C(C(=O)OC2CN(C(c3ccccc3)c3ccccc3)C2)=C(N)N1 (stereo not given) | 9.28% | 5.94% | 22.2% | 3.53% | 13.3% | 15.6% | 58% | 14.3% | 27.2% | 11.7%
22 | CC(C(=O)O)c1ccc(-c2ccccc2)c(F)c1 (stereo not given) | 0.779% | 3.25% | 1.53% | 1.06% | 2.57% | 1.43% | 0.919% | -4.24% | 2.75% | -0.916%
23 | NC(=O)NO | -5.64% | -0.579% | -2.73% | -1.74% | -1.77% | -4.15% | 2.98% | -2.11% | -4.44% | 1.21%
24 | CN(C)c1ccc(O)c2c1C[C@H]1C[C@H]3[C@H](N(C)C)C(=O)C(C(N)=O)=C(O)[C@@]3(O)C(=O)C1=C2O | -4.52% | -0.19% | 0.692% | -1.39% | 3.12% | -2.93% | 5.14% | 2.56% | -1.8% | 1.96%
25 | Cc1cn(-c2cc(NC(=O)c3ccc(C)c(Nc4nccc(-c5cccnc5)n4)c3)cc(C(F)(F)F)c2)cn1 | 2.27% | 3.07% | 4.89% | 1.74% | 3.66% | 2.75% | 4.26% | 1.93% | 2.31% | -2.01%
26 | CSc1nc2cc(Cl)c(Oc3cccc(Cl)c3Cl)cc2[nH]1 | 1.22% | -0.121% | -0.253% | 0.647% | 4.81% | 3.1% | -0.0294% | 2.29% | 1.54% | 2.86%
27 | CNCCc1ccccn1 | 0.924% | 1.45% | 1.21% | 1.11% | 2.84% | 1.49% | 1.31% | 1.96% | 4.33% | -0.14%
28 | CCCCN1CCCCC1C(=O)Nc1c(C)cccc1C (stereo not given) | -1.45% | -1.09% | -1.58% | 0.909% | 1.03% | 0.943% | -1.77% | -2.22% | -1.08% | 7.3%
29 | CC(C(=O)O)c1cccc(Oc2ccccc2)c1 (stereo not given) | 1.86% and -0.732% | 4.27% and 0.295% | 0.905% and -1.45% | 0.241% and -0.0623% | 1.32% and -0.621% | 2.03% and -0.313% | 0.908% and -1.16% | -2.87% and -3.43% | 3.45% and 0.152% | 0.892% and 1.49%
30 | O=C(O)c1cc(=O)c2ccccc2o1 | -0.199% | -0.128% | 0.253% | 1.55% | 0.445% | -1.13% | -0.975% | 0.468% | 2.48% | 0.672%
31 | CCN(CC)C(=O)C1(c2ccccc2)CC1CN (stereo not given) | 0.721% | 0.301% | 0.852% | 0.846% | 0.86% | 2.42% | 1.54% | 1.15% | 2.57% | 0.599%
32 | Cc1ccc(C(=O)Nc2ccc(CN3CCN(C)CC3)c(C(F)(F)F)c2)cc1C#Cc1cnc2cccnn12 | 60.2% | 59.1% | 51.4% | 56.7% | 56.8% | 50% | 62.7% | 18.6% | 6.05% | 22.9%
33 | CC(=O)O[C@]1(C(C)=O)CC[C@H]2[C@@H]3C[C@H](C)C4=CC(=O)C=C[C@]4(C)[C@@]3(F)[C@@H](O)C[C@@]21C | 1.69% | 3.28% | 0.393% | 5.69% | 4.16% | -1.08% | 0.0126% | -1.42% | 3.88% | 1.16%
34 | NCCc1ccc(O)c(O)c1 | -0.86% | 1.63% | -0.591% | 0.714% | 0.908% | -1.23% | 5.73% | 1.26% | 0.907% | -1.27%
35 | CCCC(=O)O[C@]1(C(=O)COC(C)=O)CC[C@H]2[C@@H]3C[C@H](F)C4=CC(=O)C=C[C@]4(C)[C@@]3(F)[C@@H](O)C[C@@]21C | 1.5% | 1.44% | -0.393% | 2.91% | 2.12% | 0.881% | -3.23% | -4.91% | -0.161% | 1.12%
36 | CN1CCN(C2=Nc3ccccc3Oc3ccc(Cl)cc32)CC1 | -0.96% | 1.38% | -0.128% | 1.22% | 6.27% | -0.859% | 1.57% | 4.37% | -2.03% | 0.859%
37 | COc1ccc2cccc(CCNC(C)=O)c2c1 | -3.08% | -0.948% | -1.76% | -2.3% | -1.63% | -4.45% | -2.84% | -2.11% | -2.45% | -0.361%
38 | COC(=O)Nc1nc2cc([S+]([O-])c3ccccc3)ccc2[nH]1 (stereo not given) | 4.96% | 6.45% | 4.77% | 5.87% | 4.89% | 4.72% | 19.2% | 6.67% | 5.46% | 0.605%

From the supplement of paper PMC8253809
